Compounds without any hit were thinned out: in the full panel of roughly 83,000, 20% have a hit.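 The test compound was applied at a single concentration to cells in 96-well plates for 48 hours, and percent growth was recorded.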 A number with no mark means an inactive call. Calls of active or inactive are those of the source. Rule for the calls: active = growth percent below 10; inactive = the rest.
Columns and labels:
Assay in all cases: NCI-60 one-dose screen, 48 h (100 = growth as untreated, 0 = no growth, -100 = all killed)
Conditions in all cases: 10 µM unless noted
HCT-15 colon = system: HCT-15 colon
HT29 colon = system: HT29 colon
SNB-75 CNS = system: SNB-75 CNS
SNB-19 CNS = system: SNB-19 CNS
U251 CNS = system: U251 CNS
PC-3 prostate = system: PC-3 prostate
SK-MEL-5 melanoma = system: SK-MEL-5 melanoma
UACC-62 melanoma = system: UACC-62 melanoma
LOX IMVI melanoma = system: LOX IMVI melanoma
SK-MEL-28 melanoma = system: SK-MEL-28 melanoma
SK-MEL-2 melanoma = system: SK-MEL-2 melanoma
EKVX NSCLC = system: EKVX NSCLC
SN12C renal = system: SN12C renal
UO-31 renal = system: UO-31 renal
ACHN renal = system: ACHN renal
CAKI-1 renal = system: CAKI-1 renal
A498 renal = system: A498 renal
CCRF-CEM leukemia = system: CCRF-CEM leukemia
MOLT-4 leukemia = system: MOLT-4 leukemia
TK-10 renal = system: TK-10 renal

SMILES | growth (HCT-15 colon) | growth (HT29 colon) | growth (SNB-75 CNS) | growth (SNB-19 CNS) | growth (U251 CNS) | growth (PC-3 prostate) | growth (SK-MEL-5 melanoma) [%] | growth (UACC-62 melanoma) | growth (LOX IMVI melanoma) | growth (SK-MEL-28 melanoma) | growth (SK-MEL-2 melanoma) | growth (EKVX NSCLC) [%] | growth (SN12C renal) | growth (UO-31 renal) | growth (ACHN renal) | growth (CAKI-1 renal) | growth (A498 renal) [%] | growth (CCRF-CEM leukemia) | growth (MOLT-4 leukemia) | growth (TK-10 renal)
CN1C(=O)NC(Cc2c[nH]c3c(Cl)cccc23)C1=O (stereo not drawn) | 99.5% | 110% | 103% | 106% | 92.8% | 82.9% | 98.5 | 96.1% | 99.7% | 115% | 106% | 118 | 101% | 78.5% | 99.3% | 125% | 106 | 113% | 111% | –
C=C1C(=O)O[C@H]2[C@H]1CC/C(COC(=O)NCc1cn(C)c3ccccc13)=C\CC[C@@]1(C)O[C@@H]21 | -45.8% (active) | -62% (active) | 50% | 54.2% | 0.165% (active) | 8.71% (active) | 10.6 | -41% (active) | -65% (active) | -14.6% (active) | -2.82% (active) | 29.6 | 2.93% (active) | -88.3% (active) | – | -18.7% (active) | 63.4 | -13.3% (active) | – | -47.8% (active)
O=C(N/N=C\c1cc(Br)ccc1O)c1ccncc1 | 21.4% | 36.3% | 76.4% | 53.7% | 28.6% | 48.3% | 39.8 | 1.24% (active) | 18% | 45.8% | 31.4% | 29.6 | 46.5% | 23.4% | 27.3% | 24.7% | 74.1 | 8.77% (active) | -10.7% (active) | –
Cc1cc(N)cc(C)c1-c1c(Br)cc(N)cc1Br | 32% | 9.08% (active) | 2.44% (active) | 37.4% | 22.2% | 23.2% | 21 | 48.9% | 16% | 44.5% | 26.6% | 51.8 | 47.9% | 36.1% | 56.2% | 35% | 27.9 | 8.42% (active) | 35.1% | –
Cc1ccc(OC2=C(C#N)C(=N)N3C(=NN2)Sc2c(C)ccc(C)c23)cc1 | 104% | 116% | 96.5% | 118% | 103% | 82.4% | 96.3 | 98.7% | 96.7% | 106% | 121% | 91.5 | 106% | 82.7% | 99% | 86% | 94.9 | 94.9% | – | –
CCCCCCCCCCCCNC(=O)N[C@H](C(=O)N[C@H]1/C=C/OCCNC(=O)/C=C/[C@H](C(C)C)NC1=O)C(C)C | 117% | 34.9% | 46.5% | 47.1% | 43.2% | 51.1% | 46.1 | 55.4% | 55.7% | 46.3% | 66.8% | 86.5 | 93.6% | 93.5% | – | 96.1% | 96.1 | 40.6% | 51.3% | 97.1%
CCOC(=O)c1ccc(NC(=O)CSC(N)=O)cc1 | 99.4% | 126% | 149% | 91.1% | 94.1% | 85.6% | 103 | 96.8% | 85.7% | 128% | 98.6% | 128 | 107% | 56.6% | – | 108% | 111 | 103% | 84.6% | 113%
COc1cc2c(=O)n(CCCN(C)C)c3c4cc[nH]c4ncc3c2cc1OC | 54.7% | 16.2% | 47.9% | 36.6% | 35.1% | 32.8% | 80.9 | 54.5% | 25.3% | 89.9% | 71.5% | 51.1 | 33.9% | 34.1% | 26.6% | 84.5% | 18.8 | 34.5% | -6.64% (active) | –
COc1cc(CN(c2ccc(C)cc2)C2OC(=O)c3ccccc32)cc(OC)c1OC (stereo not drawn) | 6.19% (active) | 18.9% | 6.43% (active) | 38.6% | 32.3% | 51.8% | 19.9 | 45.9% | 42.7% | 51.8% | 55% | 71.8 | 50.1% | 59.7% | – | 49.3% | 51.7 | 11.5% | 17.9% | 93.3%
Cc1ccc([C@H]2c3[nH]c4ccccc4c3C[C@H]3C(=O)N(CCCCCCC(=O)NO)CC(=O)N23)cc1 | 102% | 37.2% | -7.38% (active) | 52.5% | 50.7% | 44.3% | 37.4 | 24.1% | -37.2% (active) | 37.5% | 56.7% | 76.2 | 67.6% | 57.2% | – | 51.2% | 61.9 | 15.2% | 10.9% | 58.7%
CC(C)CCSc1nc(Nc2ccccc2)c(C#N)c(-c2ccc(F)cc2)n1 | 71.7% | 49.9% | 42.1% | 53% | 14% | 59.1% | 96.6 | 82.4% | 60.4% | 87.3% | 90.6% | 65.1 | 38.9% | 30% | – | 55.5% | 40 | – | 51.5% | 20.6%
NS(=O)(=O)c1ccc(CCn2c(SCC(=O)N/N=C/c3cccnc3)nc3ccccc3c2=O)cc1 | 83% | 109% | 90.8% | 100% | 87.7% | 83.8% | 79.5 | 84.5% | 85% | 101% | 92% | 96 | 110% | 83.6% | 102% | 95.6% | 85.5 | 60.3% | 68.8% | –
C#CCNc1nc(NCCNC(=O)CCl)nc(N(C)CCCCc2ccccc2)n1 | 92.4% | 109% | 104% | 99.3% | 98.6% | 107% | 53.8 | 91.7% | -12.5% (active) | 104% | 98.9% | 102 | 77.1% | 82.4% | – | 95.2% | 99.2 | – | 43.3% | 97.7%
COc1ccc(C(=O)O)cc1.[Ag] | 102% | 103% | 110% | 106% | 103% | 77.1% | 46.5 | 108% | 88.7% | 110% | 94.6% | 108 | 103% | 91.2% | – | 87.2% | 96.5 | 25.4% | -52.5% (active) | 106%
O/N=C1\c2ccccc2-c2ccc(Br)cc21 | 102% | 101% | 107% | 104% | 104% | 101% | 104 | 105% | 105% | 118% | 115% | 88.6 | 101% | 81.6% | – | 91.6% | – | 71.8% | 89.2% | 108%
Clc1ccc(-c2cnc3c(-c4ccnc(N5CCNCC5)c4)cnn3c2)cc1 | -22.9% (active) | -7.81% (active) | -68.6% (active) | 3.09% (active) | -58.1% (active) | 15.2% | 73.8 | -66.8% (active) | -80.9% (active) | -82.8% (active) | -57.4% (active) | 80.8 | 10.9% | -42.6% (active) | -0.355% (active) | -19.2% (active) | 92.2 | 0.88% (active) | -5.54% (active) | –
Clc1ccc(-c2cnc3nonc3n2)s1 | 54.4% | 83% | 102% | 91.4% | 87.9% | 51.8% | 24.5 | 54.9% | 36.5% | 94.4% | 93.6% | 107 | 92.6% | 64% | 81.9% | 94.1% | 93.9 | 11.3% | 47.2% | –

Reference: PubChem BioAssay (NCI)
